From PubChem BioAssay
NS1 inh: blocks influenza NS1 protein function. Potency, µM (titrated, usually from 46.1 µM), inactives show at the highest dose activity, positive = more growth. AID 2326. 270,000 compounds, 0.4% hits; calls by dose curve; further: actives are rising curves; nearly all actives have a fitted effect of over 50% in size
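S. cerevisiae expressing influenza A NS1, grown in glucose, washed, then diluted 1:100 into pH 6.0 -URA galactose medium with 23 nl compound. Growth recovery read as OD600; NS1-free strain serves as control.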
Sm TGR block: S. mansoni TGR enzyme inhibition; purified TGR, DTNB reduction, TNB absorbance 405 nm; 360,000 compounds, 3% hits; Q962Y6; Potency, µM (doses to about 114 µM), for the others: at the top dose activity change, negative = inhibition, actives largely listed as inhibitors; AID 485364; further: on the % scale 0 is the no-effect control and ±100 the full control effect; nearly all actives have a fitted effect of over 60% in size
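Kinetic colorimetric format: TGR-catalysed, NADPH-driven DTNB reduction monitored via TNB absorbance. Enzyme dispensed at 20 nM; compound exposure 15 min at room temperature before reaction start.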
Pf growth 48h: P. falciparum growth inhibition at 48 hours (one generation) | 310,000 compounds, 5.9% hits | P. falciparum luciferase growth in erythrocytes, 48 h | AID 504832 | Potency, µM (highest dose often 28.7 µM), inactives show at the top dose activity change, negative = inhibition, most hits filed as inhibitors; further: on the % scale 0 is the no-effect control and ±100 the full control effect
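Luminescence readout; reporter = integrated firefly luciferase in P. falciparum. RBC culture at 2% hematocrit, 0.1% parasitemia final, 37 C/5% CO2; decreased signal taken as growth inhibition.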
AMA1 RON2 block: disrupts binding of P. falciparum AMA1 to RON2; Potency, µM (series often up to 58.2 µM), for the others: top-dose activity change, negative = inhibition, usual class: inhibitors; AID 720542; 360,000 compounds, 0.2% hits; AlphaScreen AMA1-biotinylated RON2 peptide binding;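 further: 0% = vehicle wells and -100% = peptide control; nearly all actives have a fitted effect of over 45% in size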
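AMA1 (3D7) with his tag at 25 nM final met compounds first, then biotinylated RON2 peptide at 25 nM; detection used donor plus acceptor beads, 10 µg/mL apiece, read by AlphaScreen after 30 min at room temperature.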
Pf growth 96h: P. falciparum growth inhibition at 96 hours | P. falciparum luciferase reporter growth, 96 h | 320,000 compounds, 6.9% hits | Potency, µM (titrated, usually from 28.7 µM), for the others: top-dose activity change, negative = inhibition, hits mostly inhibitors; further: on the % scale 0 is the no-effect control and ±100 the full control effect
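Parasite growth measured via integrated firefly luciferase reporter in P. falciparum. Infected erythrocytes at 2% hematocrit, 0.05% parasitemia final were treated 96 hours at 37 C under 5% CO2, and luminescence was read.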
Numbers without * were called inactive; u = inconclusive; x = no result given; [ ] = remark or other dose. Shown are actives, neighbours in structure and some others; about 11% of the full set was active somewhere. Unless noted, the call rests on the fitted dose curve; in most records, active means well fitted curve in the direction sought with a large enough effect; inconclusive means small, poorly fitted or top-dose-only effect, or another doubt; inactive means no such curve, though single readings can be large; an effect the other way counts as inactive or inconclusive. Potency means the concentration at half of the fitted maximal effect.

SMILES | NS1 inh | Sm TGR block | Pf growth 48h | AMA1 RON2 block | Pf growth 96h
COc1c(Cl)cc(Cl)cc1/C=C(\C#N)c1nc2ccccc2[nH]1 | x | 7% | x | x | x
O=C(CC1SC(=Nc2ccccc2)N(Cc2ccccn2)C1=O)Nc1ccc(Br)cc1 (stereo not given) | u | 0% | -71% | 27% | u
CCS(=O)(=O)N1CCc2cc(C(=O)Nc3cccc(C)c3C)ccc21 | x | -10% | x | x | x
Cc1cc(C)cc(NC(=O)C2CCN(S(=O)(=O)c3c(C)noc3/C=C/c3ccco3)CC2)c1 | x | -2% | x | x | x
CC1(C)CC(NC(=O)C2CCC(=O)N(C3CC3)C2)CC(C)(C)C1 (stereo not given) | 16% | 1% | 8% | -3% | 8.3µM*
CC1CN(CC(O)COc2ccc(C(C)C)cc2)CC(C)O1 (stereo not given) | -10% | -30% | -2% | 1% | -15%
Cc1[nH]n(C(N)=S)c(=O)c1C(c1ccccc1)C(C#N)C#N (stereo not given) | -41% | u | u | 18% | -4%
CCc1cc(Cn2nc(-c3ccccc3)cc2C(=O)NCc2cccs2)on1 | x | -5% | 15µM* | 24% | 5.9µM*
CC(C)(C)N1C(=O)c2ccccc2NC(=O)C1C(=O)Nc1ccc(N2CCOCC2)cc1 (stereo not given) | x | x | x | -6% | x
CCCS(=O)(=O)n1nc(-c2ccccc2)cc1N | 1% | -17% | x | 9% | 9.3µM*
C#CCOCCOCCOCCNc1nc(N2CCN(C(=O)CCCCCCCCCCNC(=O)[C@@H](CCSC)n3cc(CCO)nn3)CC2)nc(N2CCN(C(=O)CCCCCCCCCCNC(=O)[C@H](CO)n3cc(CCCCCN)nn3)CC2)n1 | x | -17% | 1µM* | -19% | u
O=C(Nc1ccc(Cl)c(Cl)c1)N(Cc1c[nH]c2ccccc12)C1CCCCC1 | x | -4% | x | x | x
CC12CCC(=O)N1C(C(=O)N1CCN(c3ccc([N+](=O)[O-])cc3)CC1)CS2 (stereo not given) | x | x | x | -2% | x
CSc1nnc(NC(=O)c2nc(S(=O)(=O)Cc3ccccc3)ncc2Cl)s1 | 14% | 13µM* | -7% | 69% | -25%
CCc1ccc(NC(=O)C2CCN(S(=O)(=O)c3c(C)noc3C)CC2)cc1 | 1% | -5% | -8% | 6% | 5.9µM*
C=CC[C@@H]1/C=C(\C)C[C@H](C)C[C@H](OC)[C@H]2O[C@@](O)(C(=O)C(=O)N3CCCC[C@H]3C(=O)O[C@H](/C(C)=C/[C@@H]3CC[C@@H](O)[C@H](OC)C3)[C@H](C)[C@@H](O)CC1=O)[C@H](C)C[C@@H]2OC | x | x | 1.7µM* | x | 1.5µM*
O=C(O)c1ccccc1Nc1ccccc1 | -40% | -7% | 5% | -2% | 8%
O=C(CNS(=O)(=O)c1ccccc1)OCC(=O)c1ccccc1Cl | 2% | -1% | -21% | -10% | 45%
COc1ccc(-c2nc(CS(=O)CC(=O)N3CCN(C)CC3)c(C)o2)cc1OC (stereo not given) | 4% | u | 10% | -7% | -23%
Cc1ccc(S(=O)(=O)N(CC(=O)NCc2ccncc2)C2CCCCC2)cc1 | -3% | -13% | u | -1% | 8.3µM*
OCCNc1nc(N2CCCCC2)nc2ccccc12 | -1% | 0% | u | 9% | -2%
Cc1cccc(-n2c(N)c(-c3nc4ccccc4n3C)c3nc4ccccc4nc32)c1 | 14% | -2% | 10µM* | 66% | 7.4µM*
COc1cccc(NC(=O)CCC(=O)N2CC(C)Oc3ccc(C)cc32)c1 (stereo not given) | -20% | -4% | 24% | 6% | u
CC1(c2ccccc2)NC(=O)N(CC(=O)N(CC(=O)Nc2ccccc2C(F)(F)F)Cc2ccco2)C1=O (stereo not given) | x | -9% | -30% | 30% | 64%
CCOCCCNC(=O)C1CCCN(S(=O)(=O)c2cccc3nsnc23)C1 (stereo not given) | u | 0% | -9% | -5% | 8.3µM*
SMILES | NS1 inh | Sm TGR block | Pf growth 48h | AMA1 RON2 block | Pf growth 96h
CC(C)(O)/C=C1/Oc2ccccc2C1N1CCCCC1 (stereo not given) | 0% | 35µM* | -6% | 2% | -11%
Cc1ccc(C(=O)NCC(c2ccco2)N2CCCCC2)s1 (stereo not given) | x | -18% | u | 5% | u
COCc1cc(=O)[nH]c(/N=C(\N)Nc2c(F)cccc2F)n1 | 11% | 8% | 9% | 109% | 17%
Cc1cccc(NS(=O)(=O)c2ccc(C)c(C(=O)NCCCN3CCOCC3)c2)c1 | x | -5% | -8% | -5% | 29%
COc1ccc(Oc2ccc(N/C=C3/CCCC3=O)cc2)cc1 | 17% | -15% | u | 11% | 75%
O=C(N/N=C/c1ccc([N+](=O)[O-])o1)c1ccccc1NS(=O)(=O)c1cccs1 | -4% | 28µM* | u | 26% | u
COc1ccc(CCNC(=O)C(=O)NCC2OCCN2S(=O)(=O)c2ccc3c(c2)OCCO3)cc1OC (stereo not given) | 1% | -17% | u | -3% | 12µM*
COCCn1c(N)c(N(Cc2ccccc2)C(=O)c2ccc3ccccc3c2)c(=O)[nH]c1=O | x | -2% | 10µM* | 1% | u
Cc1ccccc1-n1c(O)cc(=O)[nH]c1=S | 5% | x | -1% | 0% | 10%
